The values that follow come from PubChem BioAssay (NCI).

Assay [1] is described as follows: NCI Yeast Anticancer Drug Screen. Data for the rad50 strain (AID 155).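 Also: 0% = growth of vehicle-only cultures of the same strain.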 As to conditions: S. cerevisiae rad50 strain growth inhibition; at 50.0 µM; active compounds read high. The method, boiled down: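 Relative growth inhibition (compound vs vehicle) was measured in yeast with a defined repair-gene alteration.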
Assay [2] is described as follows: NCI Yeast Anticancer Drug Screen. Data for the mec2-1 strain (AID 157). The note with it: S. cerevisiae mec2-1 strain, at 50.0 µM, active compounds read high. The method, boiled down: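 Strain: mec2-1 (DNA repair/cell cycle alteration). Compound exposure, then growth measured; inhibition expressed relative to vehicle.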
Assay [3] can be described thus: NCI Yeast Anticancer Drug Screen. Data for the sgs1 mgt1 strain (AID 161).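 Also: 0% = growth of cultures given vehicle only.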 As to conditions: S. cerevisiae sgs1 mgt1 strain, at 50.0 µM, active compounds read high. The method, boiled down:
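Genetically altered yeast, compound exposure, growth inhibition relative to vehicle.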

Assay [4] can be described thus: NCI Yeast Anticancer Drug Screen. Data for the cln2 rad14 strain (AID 165).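 Also: 0% = growth equal to vehicle treated cultures.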 The note with it: S. cerevisiae cln2 rad14 strain, at 50.0 µM, active compounds read high. The method, boiled down: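 Compounds are applied to the cln2 rad14 yeast strain, and growth is then compared with that of vehicle-treated cultures to give inhibition.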
The nature of assay [5]: NCI Yeast Anticancer Drug Screen. Data for the bub3 strain (AID 167). As to conditions: S. cerevisiae bub3 mutant strain, at 50.0 µM, active compounds read high. The method, boiled down:
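Screening used yeast with an engineered genetic alteration affecting cell cycle control. Compound-exposed cultures were compared with vehicle cultures, and reduced growth was taken as inhibition.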

Assay [6] can be described thus: NCI Yeast Anticancer Drug Screen. Data for the mlh1 rad18 strain (AID 175). The note with it: S. cerevisiae mlh1 rad18 strain growth inhibition; at 50.0 µM; active compounds read high. The method, boiled down: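 Read-out is yeast growth inhibition, calculated against vehicle-only controls. The compound was applied to a strain engineered with DNA damage repair alterations.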

About 79,000 compounds went through this panel and 15% of them were active in at least one assay; those are over-represented in the sample as a whole. Values without a mark were called inactive. Calls of active or inactive are those of the source. Rule as the data show it: active = growth inhibition above about 70%; inactive = the rest.

For `O=[N+]([O-])c1ccc(N/N=C/c2ccc(CO)cc2)c([N+](=O)[O-])c1`, the growth inhibition in assay [1] was 4%; in assay [2], -5.65%; in assay [3], 18.1%; in assay [4], -13.9%; in assay [5], 6.1%; in assay [6], 17.2%.
On to `N#CCC(=O)N/N=C1\C(=O)N(c2ccc(Cl)cc2)C(=O)C(=O)C1c1nc2ccccc2o1` (stereo not given), for which the growth inhibition in assay [1] is 22.4%; in assay [2], -11.8%; in assay [3], 0.4%; in assay [4] it was 16.5%; in assay [5], 1.35%; in assay [6] it was 8.45%.
`O=C1CC2CC1C1C(=O)OC(=O)C21` (stereo not given): the growth inhibition in assay [1] was -6.8%; in assay [2], 5.95%; in assay [3], -6.7%; in assay [4] it was -1.6%; in assay [5], -6.9%; in assay [6], -8.6%.
As to `CCc1cccc(CC)c1Nc1nc(C)nc2c1cnn2C`, the growth inhibition in assay [1] is -3.55%; in assay [2], -1.85%; in assay [3], 5.55%; in assay [4] it was -40.1%; in assay [5], 5.35%; in assay [6], 3.95%.
As for `CC(=O)C(=Cc1c[nH]c2ccccc12)C(C)=O`, the growth inhibition was 31.7% in assay [1]; 13.7% in assay [2]; 38.4% in assay [3]; 9.65% in assay [4]; 35.4% in assay [5]; 31.6% in assay [6].
For the compound `CCCOC1OC(CS(=O)(=O)O)C(OC(C)=O)C(OC(C)=O)C1OC(C)=O` (stereo not given), the growth inhibition was 3.25% in assay [1]; 3.1% in assay [2]; 8.4% in assay [3]; 18% in assay [4]; 2.4% in assay [5]; 5.95% in assay [6].
`C=CCN(N=O)C(=O)NCCCCC(NC(C)=O)C(=O)NCc1ccccc1` (stereo not given): the growth inhibition was -10.2% in assay [1]; -22.6% in assay [2]; -21.9% in assay [3]; -6.3% in assay [4]; 5.1% in assay [5]; -14% in assay [6].
Consider `O=C(O)c1cc(-c2c(Cl)cccc2Cl)nc2cc3ccccc3cc12`, for which the growth inhibition in assay [1] was 26%; in assay [2], 15.8%; in assay [3] it was 28.9%; in assay [4], 21.4%; in assay [5], 36.4%; in assay [6], 26.4%.
For the compound `CO/N=C(\C(=O)N(C)n1cnnc1)c1csc(NC(c2ccccc2)(c2ccccc2)c2ccccc2)n1`, the growth inhibition in assay [1] was 21.7%; in assay [2] it was 13.2%; in assay [3], 11.8%; in assay [4] it was 25.1%; in assay [5], 18.8%; in assay [6] it was 28%.
Turning to `O=S(=O)(O)c1ccc(OCCCCCCCCCCOc2ccc(S(=O)(=O)O)cc2)cc1`, the growth inhibition is -14.6% in assay [1]; 9.15% in assay [2]; -9.6% in assay [3]; 0.7% in assay [4]; -5.35% in assay [5]; -8.1% in assay [6].
For the compound `O=C1C(c2ccccc2)=C(c2ccccc2)C(c2ccc(Sc3ccc(C4=C(c5ccccc5)C(=O)C(c5ccccc5)=C4c4ccccc4)cc3)cc2)=C1c1ccccc1`, the growth inhibition in assay [1] is 12.9%; in assay [2] it was 22.6%; in assay [3], 30.6%; in assay [4], 15.7%; in assay [5] it was -1.2%; in assay [6] it was 24.2%.
Regarding `O=C1CCSc2c(cnc3ccccc23)N1`, the growth inhibition is -17.1% in assay [1]; -12.4% in assay [2]; -26.4% in assay [3]; -18.1% in assay [4]; -18.6% in assay [5]; -46.8% in assay [6].
With `CC1(C)CCC(C)(C)C1C(=O)NC(O)C(=O)O` (stereo not given), the growth inhibition is -21.4% in assay [1]; 8.8% in assay [2]; -33% in assay [3]; -2.2% in assay [4]; 3.25% in assay [5]; -9.8% in assay [6].
On to `COC(=O)C(C(C[N+](=O)[O-])c1ccco1)=P(c1ccccc1)(c1ccccc1)c1ccccc1` (stereo not given), for which the growth inhibition in assay [1] is 89.5% (active); in assay [2], 5.25%; in assay [3], 45.6%; in assay [4], 8.15%; in assay [5], 0.95%; in assay [6], 25.1%.
In the case of `COc1ccc2c(c1)OC(C)(C)c1c-2n(C)c2c(F)cccc2c1=O`, the growth inhibition in assay [1] was 14.8%; in assay [2], 8.7%; in assay [3], 16.1%; in assay [4] it was 14.2%; in assay [5] it was 5.35%; in assay [6] it was 29.8%.
`COC1OC2COC(C)(C)OC2C1OS(=O)(=O)c1ccc(C)cc1` (stereo not given): the growth inhibition in assay [1] is -1.75%; in assay [2], 12.6%; in assay [3], 6.4%; in assay [4], -17.1%; in assay [5], -0.5%; in assay [6] it was 29.6%.
As to `CCNC(=O)CCP(=O)(CCC(=O)NCC)CCC(=O)NCC`, the growth inhibition was 7.25% in assay [1]; -3.05% in assay [2]; 3.9% in assay [3]; -4.35% in assay [4]; -6.7% in assay [5]; 6% in assay [6].
For `O=[N+]([O-])c1cccnc1Sc1ncccn1`, the growth inhibition in assay [1] is -7.25%; in assay [2], -12.2%; in assay [3], -10.2%; in assay [4], -23.1%; in assay [5], -25.6%; in assay [6], -6.2%.
For `N#C/C(=N\NC(=O)c1ccccc1)c1ccccc1`, the growth inhibition in assay [1] was 5.65%; in assay [2] it was 4.9%; in assay [3], -3.7%; in assay [4], -32.5%; in assay [5], -8.3%; in assay [6] it was 3.5%.
Consider `O=C(OCc1ccccc1CN1CCCC1)c1ccc(Br)cc1`, for which the growth inhibition is 11% in assay [1]; -6.05% in assay [2]; -9.9% in assay [3]; -16.9% in assay [4]; 20.1% in assay [5]; -17.9% in assay [6].
